SMILES strings stand for the structures. About 2,200 (0.71%) of roughly 310,000 compounds showed an effect of 50% or more. The effect is printed as a negative number. This excerpt belongs to a sample that is enriched for strong results.

Chain of human ether-à-go-go-related gene (hERG) potassium channel (Q12809 whole entry, looked up): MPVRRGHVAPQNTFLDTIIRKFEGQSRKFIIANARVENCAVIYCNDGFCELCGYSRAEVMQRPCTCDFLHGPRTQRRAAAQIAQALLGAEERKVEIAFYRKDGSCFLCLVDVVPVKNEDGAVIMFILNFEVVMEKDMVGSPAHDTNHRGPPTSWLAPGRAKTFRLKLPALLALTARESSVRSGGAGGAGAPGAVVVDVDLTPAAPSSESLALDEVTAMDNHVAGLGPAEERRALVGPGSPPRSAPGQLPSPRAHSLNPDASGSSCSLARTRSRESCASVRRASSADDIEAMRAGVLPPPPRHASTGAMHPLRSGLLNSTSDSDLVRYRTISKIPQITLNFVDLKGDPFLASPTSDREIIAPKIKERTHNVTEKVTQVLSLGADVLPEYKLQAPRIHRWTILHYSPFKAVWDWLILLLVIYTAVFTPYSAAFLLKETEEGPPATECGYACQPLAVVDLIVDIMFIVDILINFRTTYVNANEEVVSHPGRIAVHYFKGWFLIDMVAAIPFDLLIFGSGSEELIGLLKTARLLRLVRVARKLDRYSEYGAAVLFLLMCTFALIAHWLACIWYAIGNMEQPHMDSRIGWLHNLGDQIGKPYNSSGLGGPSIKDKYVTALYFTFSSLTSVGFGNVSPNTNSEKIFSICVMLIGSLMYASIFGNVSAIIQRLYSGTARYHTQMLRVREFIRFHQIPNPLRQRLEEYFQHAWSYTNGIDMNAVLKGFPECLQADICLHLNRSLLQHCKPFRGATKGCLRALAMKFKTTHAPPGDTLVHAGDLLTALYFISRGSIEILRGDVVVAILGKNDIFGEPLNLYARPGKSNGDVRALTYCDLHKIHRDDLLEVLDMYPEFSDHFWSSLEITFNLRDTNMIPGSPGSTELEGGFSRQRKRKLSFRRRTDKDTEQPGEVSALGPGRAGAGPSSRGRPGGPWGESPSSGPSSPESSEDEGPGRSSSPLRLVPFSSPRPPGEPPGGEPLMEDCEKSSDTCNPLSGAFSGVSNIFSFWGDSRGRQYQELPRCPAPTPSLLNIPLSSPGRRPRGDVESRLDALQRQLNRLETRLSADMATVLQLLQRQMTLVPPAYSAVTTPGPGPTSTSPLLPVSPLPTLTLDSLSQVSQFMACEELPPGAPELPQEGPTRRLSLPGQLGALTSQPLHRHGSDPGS

This assay concerns the target human ether-à-go-go-related gene (hERG) potassium channel (human, UniProt Q12809). The assay is described as follows: primary screen, population patch clamp on CHO cells stably expressing hERG; higher = less effect of the substance.
Consider `COc1cnn(Cc2ccccc2)c(=O)c1SCc1ccccc1`, for which the “hERG current change (%, negative = inhibition) at 1uM” value amounted to -2%.
In the case of `O=C(NC1CCN(Cc2ccccc2)CC1)C1CCN(S(=O)(=O)c2ccccc2)CC1` it was 1.18%.
In the case of `O=C(CCN1CCCCC1)c1ccc2c(c1)OCO2` it was 10.3%; in that of `COc1ccc(CCNC(=O)C2CCN(C(=O)c3ccc(OC)c(OC)c3)CC2)cc1`, 13.3%.
The figure for `Cc1csc2nc(NC(=O)c3ccccc3)sc(=O)c12` is 8.93%.
Turning to `CCOC(=O)c1ccc2c(c1)n(Cc1ccccc1)c(C)[n+]2CC.[O-][Cl+3]([O-])([O-])[O-]`, the “hERG current change (%, negative = inhibition) at 1uM” value is listed as 1.03%.
In the case of `COC(=O)C(C)Sc1nnc(SC(C)C(=O)OC)s1` (stereo not drawn) it was 23%.
In the case of `Cn1c(-c2ccc(F)cc2)cnc1NCc1ccc(C#N)cc1` it was -22.9%; in that of `Cc1ccc(C(=O)N/C(=C\c2cccs2)C(=O)NCCCn2ccnc2)cc1C`, -32.3%.
In the case of `O=C(COn1nnc2ccc(Cl)cc21)NCc1ccccc1` it was 0.51%.
With `COC(=O)c1ccccc1NC(=S)NC(=O)c1ccc(C)cc1`, the “hERG current change (%, negative = inhibition) at 1uM” value was 9.88%.
The figure for `N=c1c(C(=O)NC2CCCC2)cc2c(=O)n3ccccc3nc2n1C1CCCCC1` is -86.9%; for `O=C(CN1CCC(NC(=O)c2cccc(F)c2)CC1)Nc1ccc(Br)cc1` it is -53.9%; for `Cc1cc(C(=O)CN2CCN(CC(=O)Nc3ccc(F)cc3)CC2)c(C)n1C1CC1` it is -72.3%.
In the case of `O=c1cc(CN2CCN(Cc3ccccc3)CC2)c2cc(O)ccc2o1` it was -39.4%; in that of `O=C1NN(c2ccc(Cl)c(Cl)c2)C(=O)/C1=C/c1ccc(-c2ccccc2C(=O)O)o1`, 13%.
In the case of `CN1CCN(CCc2nc3cc(NC(=O)COc4ccccc4)ccc3n2C)CC1` it was -13.2%.
Take `CC(=O)NC(CC(=O)OCc1ccc([N+](=O)[O-])cc1)c1ccccc1` (stereo not drawn): the “hERG current change (%, negative = inhibition) at 1uM” value is on record as -27%.
For `Cc1sc(-n2c(C)cc(C=C3C(=O)NC(=O)NC3=O)c2C)c(C#N)c1C`, the “hERG current change (%, negative = inhibition) at 1uM” value is 11.2%.
The figure for `CC(C)n1cnc2c(NCc3ccccc3)nc(NCc3ccccc3)nc21` is 10.4%; for `CCN1CCc2nc3ccccc3c(C(=O)Nc3ccc(F)cc3)c2C1` it is -81.6%.
As to `CCC(=O)OCC(=O)Nc1ccc([N+](=O)[O-])cc1OC`, the “hERG current change (%, negative = inhibition) at 1uM” value worked out at 9.97%.
In the case of `O=C(/C=C/c1ccc(Cl)cc1)N1CCN(c2ccc(Cl)cc2[N+](=O)[O-])CC1` it was -81.4%.
Consider `COc1ccc(NC(=O)N2CCN(c3ccc([N+](=O)[O-])cc3)CC2)cc1`, for which the “hERG current change (%, negative = inhibition) at 1uM” value was -14.2%.
The figure for `S=C(NCCc1ccccn1)Nc1ccccc1Cl` is 17%; for `COc1ccc(CCNc2nc(-c3cccnc3)nc3ccccc23)cc1OC` it is 9.94%.
As to `Nc1c2c(nc3ccn(-c4ccccc4)c(=O)c13)CCCCC2`, the “hERG current change (%, negative = inhibition) at 1uM” value came out at -37.1%.
Take `COc1ccc2oc(=O)cc(-c3cc4ccccc4o3)c2c1`: the “hERG current change (%, negative = inhibition) at 1uM” value was -1.03%.
The figure for `CCCCc1ccc(NC(=S)NN2CCOCC2)cc1` is 12.1%.
In the case of `COc1ccc2[nH]c(CN3CCN(CC=C(C)C)C(CCO)C3)c(C)c2c1` (stereo not drawn) it was 10.7%; in that of `Cc1ccccc1-c1nc2ccc(Cl)cc2c(=O)n1O`, 15.4%.
In the case of `O=C(O)c1cccc(O)c1O` it was 8.42%; in that of `COc1ccc2nc(C)cc(NCCN3CCOCC3)c2c1`, 12.3%; in that of `COc1cc(SC#N)ccc1N=Cc1c(C)[nH]n(-c2cccc3ccccc23)c1=O`, 13.4%.
For the compound `CSCCC(NC(=O)c1ccccc1)C(=O)NC1CCCC1` (stereo not drawn), the “hERG current change (%, negative = inhibition) at 1uM” value is reported as 4.81%.
In the case of `COc1ccc(OCC(=O)NCCCNC(=O)COc2ccc(OC)cc2)cc1` it was 4.68%.
The figure for `O=C(c1ccc2c(=O)n(Cc3ccc(Cl)cc3)c(=S)[nH]c2c1)N1CCCC1` is 17%; for `CCC(C)(C)c1ccc(OCCCC[n+]2cccc(C)c2C)c(C(C)(C)CC)c1.[Br-]` it is -52.7%; for `Cc1ccc(C(=O)N/C(=C\c2ccco2)C(=O)NCCCn2ccnc2)cc1` it is -64.1%.
The figure for `COc1ccc([N+](=O)[O-])cc1NC(=O)CSCc1ccccc1` is 13.5%; for `C#CCOc1ccc(Br)cc1C(c1c(C)[nH][nH]c1=O)c1c(C)[nH][nH]c1=O` it is 11.6%; for `Cc1nc2ccccc2c(=O)n1NC(=O)/C=C/c1ccccc1Cl` it is -51.1%.
With `COc1ccc2c(CN3CC=C(c4ccccc4)CC3)cc(=O)oc2c1`, the “hERG current change (%, negative = inhibition) at 1uM” value is 13.1%.
Turning to `CC(C)c1cccc(C(C)C)c1NC(=O)CN1C(=O)NC2(CCCCCCC2)C1=O`, the “hERG current change (%, negative = inhibition) at 1uM” value is 8.87%.
In the case of `Cc1ccc(N2CC(C(=O)N3CCc4ccccc4C3)CC2=O)cc1` (stereo not drawn) it was -17.7%.
The figure for `CC1(C)Cc2c(cnn2-c2cccc(F)c2)C(NC(=O)c2ccc(=O)[nH]n2)C1` (stereo not drawn) is -61.7%.
In the case of `CC(C)C[C@@H](C(=O)NC1CCN(Cc2ccccc2)CC1)N1C(=O)N2CCc3c([nH]c4ccccc34)[C@@]2(C)C1=O` it was -12.1%; in that of `COc1ccc2[nH]c(C)c(C(=O)CN3CCN(C/C=C/c4ccccc4)CC3)c2c1`, 5.17%.
Turning to `COc1ccccc1C(=O)C1CCCN(Cc2ccc(Oc3ncccn3)cc2)C1` (stereo not drawn), the “hERG current change (%, negative = inhibition) at 1uM” value is reported as -0.388%.
In the case of `CC1=CC2=NC(=O)CC(C)(C(=O)N(CC(=O)NC(C)(C)C)Cc3cccs3)N2C=C1` (stereo not drawn) it was -2.79%.
The figure for `COc1ccc(-n2nnnc2SCC(=O)Nc2nnc(C)s2)cc1OC` is -7.62%; for `CN1C(=O)C(=Cc2ccccc2OS(=O)(=O)c2ccccc2)C(=O)N(C)C1=O` it is 9.02%.
As to `COc1ccc(S(=O)(=O)N2CCOCC2)cc1NC(=O)c1ccc(-n2nc(C)cc2C)cc1`, the “hERG current change (%, negative = inhibition) at 1uM” value is listed as 6.25%.
In the case of `COc1ccccc1CN1CCNC(=O)C1CC(=O)N(C)Cc1nc(C)cs1` (stereo not drawn) it was 17.2%; in that of `CCN(CC1CCCN(CCc2cccc(F)c2)C1)C(=O)c1ccc(CSC)o1` (stereo not drawn), -52%; in that of `COc1ccc[nH]c1=O`, 1.28%.
For the compound `CC(C)c1csc(CN2CCN(Cc3ccc(F)c(F)c3)C(CCO)C2)n1` (stereo not drawn), the “hERG current change (%, negative = inhibition) at 1uM” value is reported as 2.23%.
The figure for `O=[N+]([O-])c1ccc(-c2ccc(S(=O)(=O)NCCN3CCCC3)cc2)cc1` is -77.3%.
In the case of `Cc1ccc(C)n1-c1ccc(C(=O)Nc2ccccc2F)cc1` it was 10.7%; in that of `N#Cc1nc(COc2ccc(F)cc2)oc1N1CCN(Cc2ccccc2)CC1`, -51%.
The figure for `Cc1oc(CN2CCOCC2)cc1C(=O)O` is 7.66%; for `COc1cc(/C=C2\SC(N3CCc4ccccc4C3)=NC2=O)cc(OC)c1OC` it is 5.93%; for `CCOc1ccccc1N(CC(=O)Nc1ccccc1C(=O)NCc1ccco1)S(C)(=O)=O` it is 2.08%.
For `CCOC(=O)c1c2n(c3c(NCc4ccccc4)ncnc13)CCCC2`, the “hERG current change (%, negative = inhibition) at 1uM” value was -70.3%.
As to `O=C(CCS(=O)(=O)c1ccc2c(c1)NC(=O)CS2)NCCc1ccc(Cl)cc1`, the “hERG current change (%, negative = inhibition) at 1uM” value worked out at 10%.
The figure for `O=C(CSc1nc2c(sc3ccccc32)c(=O)n1CCO)NCc1ccco1` is -1%; for `COc1cc(C(C)=O)ccc1OCC(O)CNCC1(N2CCCCC2)CCCCC1.O=C(O)C(=O)O` (stereo not drawn) it is 2.35%.
Regarding `CSCCC(NC(=O)COc1ccccc1)C(=O)NCCOc1ccc(C)cc1` (stereo not drawn), the “hERG current change (%, negative = inhibition) at 1uM” value is 3.41%.
The figure for `CCOC(=O)c1c(NCc2ccccc2)n[nH]c1C` is 4.96%.
For `O=C(O)C(=O)O.O=C(c1ccc([N+](=O)[O-])cc1)N1CCN(Cc2ccccc2[N+](=O)[O-])CC1`, the “hERG current change (%, negative = inhibition) at 1uM” value was -70.1%.
The figure for `Cc1[nH]nc2c1C(c1ccccc1F)CC(=O)N2` (stereo not drawn) is -1.84%; for `COc1cc(CN2CCC(CO)(CCOc3ccccc3)CC2)cc(OC)c1` it is -8.26%; for `COc1ccc(C)cc1N/C(N)=N/c1nc(C)cc(C)n1` it is -64.7%.
In the case of `CCC(=O)N1CCN(c2ccccc2NC(=O)Cc2ccc(Cl)cc2)CC1` it was -41.5%; in that of `COc1cccc(OC)c1C(=O)Nc1nc2ccc([N+](=O)[O-])cc2s1`, 16.1%.
The figure for `COc1ccc(C(=O)C2CCCN(CCO)C2)c(C)c1` (stereo not drawn) is 12.5%; for `CCOC(=O)CSc1nc2ccccc2c(=O)n1CC1CCCO1` (stereo not drawn) it is 9.44%.
In the case of `CCOC(=O)c1oc2ccccc2c1NC(=O)COc1ccc(F)cc1`, the “hERG current change (%, negative = inhibition) at 1uM” value is 12.4%.
In the case of `CC(C1CC2CCC1C2)n1c(COc2ccccc2F)nnc1SCC(N)=O` (stereo not drawn), the “hERG current change (%, negative = inhibition) at 1uM” value was -1.9%.
The figure for `COc1ccc(C2CC(c3ccccc3)=NN2C(=O)c2ccc(Cl)c([N+](=O)[O-])c2)cc1` (stereo not drawn) is 9.38%; for `CC(Cc1ccccc1)NCC(=O)Nc1cc(N(C)C)nc2ccccc12.O=C(O)C(=O)O` (stereo not drawn) it is -73.5%.
In the case of `COc1ccc(NC(=O)CSc2nnc(Cn3cnc([N+](=O)[O-])n3)n2C)cc1` it was 12.5%.
With `CCC(=O)Nc1nc(C)c(C(=O)N2CCCCC2)s1`, the “hERG current change (%, negative = inhibition) at 1uM” value is given as 12.8%.
The figure for `Cc1c(CN(C)C(=O)c2nn(C)cc2[N+](=O)[O-])cnn1C` is 10.8%; for `CS(=O)(=O)N1CCc2cc(C(=O)Nc3ccc(COCC(F)(F)F)cc3)ccc21` it is 10.4%.
In the case of `COCCNC(=O)c1cccc(OC2CCN(Cc3ccc(OC(F)F)cc3)CC2)c1` it was -75.4%; in that of `Cc1ccc(S(=O)(=O)N(C)C)cc1NC(=O)COC(=O)C1CCCC1`, -0.454%.
The figure for `CCCCNC(=O)N1CCN(Cc2ccc(F)cc2)CC1` is 9.29%.
Take `CC(=O)Nc1sc2c(c1C#N)CCC(C)C2` (stereo not drawn): the “hERG current change (%, negative = inhibition) at 1uM” value amounted to 11.7%.
As for `CCOC(=O)C1(CCCc2ccccc2)CCN(S(C)(=O)=O)CC1`, the “hERG current change (%, negative = inhibition) at 1uM” value was 5.98%.
The figure for `O=C(N/N=C/c1cn(-c2ccccc2)nc1-c1cccnc1)c1cccnc1` is -26.3%; for `COCCCn1c(=NC(=O)c2ccncc2)c(C#N)cc2c(=O)n3cccc(C)c3nc21` it is -53.3%.
The figure for `Cc1ccc(S(=O)(=O)Nc2cccc(C(=O)NCC3(N4CCCCC4)CCCCC3)c2)cc1F` is -76.4%.

Values taken from PMC4336329 (PLoS ONE, 2015).
